According to paper PMC8384837, “Expanding the binding specificity for RNA recognition by a PUF domain”:
Numbering of substitutions follows the chain as printed.

Key:
Experiment in all cases: yeast three-hybrid, YBZ-1, SC-Leu-His + 0.5 mM 3-AT, 4 days
Details in all cases: tags: N-Gal4 AD-HA kept; label: inside an RPR1-promoter hybrid RNA with tandem MS2 sites; ssRNA
PUM1 PUF domain R7-LSV = PUM1 PUF domain R7-LSV (Homo sapiens, UniProt Q14671 828-1176, S1079L;N1080S;E1083V)
How it was run: (§1)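 Matching RNA elements and Pumilio-1 PUF domain libraries, randomized at the three base-contacting residues of every repeat, were co-expressed from a centromeric plasmid in strain YBZ-1 (LexA–MS2 coat fusion, HIS3 reporter). The repeat regions were PCR-amplified and Illumina-sequenced from cells grown four days on SC-Leu (input) or SC-Leu-His + 0.5 mM 3-AT (selection). The interaction score is the log change in variant frequency from input to selection. It is computed in log2, with a pseudocount of 1 for absent variants.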

PUM1 PUF domain R3-IFR = PUM1 PUF domain R3-IFR (Homo sapiens, UniProt Q14671 828-1176, C935I;R936F;Q939R)
How it was run: as §1

PUM1 PUF domain R6-AWR = molecular target: T1, PUM1 PUF domain R6-AWR (Homo sapiens, UniProt Q14671 828-1176, N1043A;Y1044W;Q1047R)
T1 sequence: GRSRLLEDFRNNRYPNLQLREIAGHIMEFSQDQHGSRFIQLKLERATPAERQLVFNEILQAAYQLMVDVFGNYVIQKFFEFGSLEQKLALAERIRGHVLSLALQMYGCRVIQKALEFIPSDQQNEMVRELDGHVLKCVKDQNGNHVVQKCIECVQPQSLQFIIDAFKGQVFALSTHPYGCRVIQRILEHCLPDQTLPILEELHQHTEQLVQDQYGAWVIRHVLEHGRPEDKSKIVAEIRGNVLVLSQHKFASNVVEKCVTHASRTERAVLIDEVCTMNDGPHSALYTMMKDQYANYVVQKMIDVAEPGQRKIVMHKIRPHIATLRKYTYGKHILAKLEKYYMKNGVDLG
How it was run: as §1

PUM1 PUF domain R2-RRT = PUM1 PUF domain R2-RRT (Homo sapiens, UniProt Q14671 828-1176, N899R;Y900R;Q903T)
How it was run: as §1

PUM1 PUF domain R2-MVW = PUM1 PUF domain R2-MVW (Homo sapiens, UniProt Q14671 828-1176, N899M;Y900V;Q903W)
How it was run: as §1

PUM1 PUF domain R2-KLS = PUM1 PUF domain R2-KLS (Homo sapiens, UniProt Q14671 828-1176, N899K;Y900L;Q903S)
How it was run: as §1

PUM1 PUF domain R3-PFD = PUM1 PUF domain R3-PFD (Homo sapiens, UniProt Q14671 828-1176, C935P;R936F;Q939D)
How it was run: as §1

PUM1 PUF domain R3-SRK = PUM1 PUF domain R3-SRK (Homo sapiens, UniProt Q14671 828-1176, C935S;Q939K)
How it was run: as §1

PUM1 PUF domain R3-RRP = PUM1 PUF domain R3-RRP (Homo sapiens, UniProt Q14671 828-1176, C935R;Q939P)
How it was run: as §1

PUM1 PUF domain R5-RRM = PUM1 PUF domain R5-RRM (Homo sapiens, UniProt Q14671 828-1176, C1007R;Q1011M)
How it was run: as §1

PUM1 PUF domain R6-EWG = molecular target: T2, PUM1 PUF domain R6-EWG (Homo sapiens, UniProt Q14671 828-1176, N1043E;Y1044W;Q1047G)
T2 sequence: T1 sequence with A216E, R220G
How it was run: as §1

PUM1 PUF domain R6-VWM = molecular target: T3, PUM1 PUF domain R6-VWM (Homo sapiens, UniProt Q14671 828-1176, N1043V;Y1044W;Q1047M)
T3 sequence: T1 sequence with A216V, R220M
How it was run: as §1

PUM1 PUF domain R8-QFR = PUM1 PUF domain R8-QFR (Homo sapiens, UniProt Q14671 828-1176, N1122Q;Y1123F;Q1126R)
How it was run: as §1

PUM1 PUF domain R8-QYP = PUM1 PUF domain R8-QYP (Homo sapiens, UniProt Q14671 828-1176, N1122Q;Q1126P)
How it was run: as §1

PUM1 PUF domain R8-RRR = PUM1 PUF domain R8-RRR (Homo sapiens, UniProt Q14671 828-1176, N1122R;Y1123R;Q1126R)
How it was run: as §1

PUM1 PUF domain R5-KKD = PUM1 PUF domain R5-KKD (Homo sapiens, UniProt Q14671 828-1176, C1007K;R1008K;Q1011D)
How it was run: as §1

PUM1 PUF domain R5-GSE = PUM1 PUF domain R5-GSE (Homo sapiens, UniProt Q14671 828-1176, C1007G;R1008S;Q1011E)
How it was run: as §1

PUM1 PUF domain R4-ANA = PUM1 PUF domain R4-ANA (Homo sapiens, UniProt Q14671 828-1176, N971A;H972N;Q975A)
How it was run: as §1

PUM1 PUF domain R4-GND = PUM1 PUF domain R4-GND (Homo sapiens, UniProt Q14671 828-1176, N971G;H972N;Q975D)
How it was run: as §1

PUM1 PUF domain R4-QPA = PUM1 PUF domain R4-QPA (Homo sapiens, UniProt Q14671 828-1176, N971Q;H972P;Q975A)
How it was run: as §1

Sequence: GGCUAGAACUAGUGGAUCCCCCGGCGCCCGGCGGCUCGAGCCCGGGUAAGUUUAAAUAGUCUGCAUGCCGCCGGGCGCCAUGCCUGCAGGUCGACUCUAGAAAACAUG
- binding signal (PUM1 PUF domain R7-LSV): 4.05 log2 enrichment (interaction score)

Sequence: GGCUAGAACUAGUGGAUCCCCCGGCGCCCGGCGGCUCGAGCCCGGGUAAGUGUAAGUAGUCUGCAUGCCGCCGGGCGCCAUGCCUGCAGGUCGACUCUAGAAAACAUG
- binding signal (PUM1 PUF domain R3-IFR): 5.53 log2 enrichment (interaction score)

Sequence: GGCUAGAACUAGUGGAUCCCCCGGCGCCCGGCGGCUCGAGCCCGGGUAAGUGCAAAUAGUCUGCAUGCCGCCGGGCGCCAUGCCUGCAGGUCGACUCUAGAAAACAUG
- binding signal (PUM1 PUF domain R6-AWR): 2.34 log2 enrichment (interaction score)

Sequence: GGCUAGAACUAGUGGAUCCCCCGGCGCCCGGCGGCUCGAGCCCGGGUAAGUGUAAAGAGUCUGCAUGCCGCCGGGCGCCAUGCCUGCAGGUCGACUCUAGAAAACAUG
- binding signal (PUM1 PUF domain R2-RRT): 2.91 log2 enrichment (interaction score)
- binding signal (PUM1 PUF domain R2-MVW): 3.45 log2 enrichment (interaction score)
- binding signal (PUM1 PUF domain R2-KLS): 2.37 log2 enrichment (interaction score)

Sequence: GGCUAGAACUAGUGGAUCCCCCGGCGCCCGGCGGCUCGAGCCCGGGUAAGUGUAAUUAGUCUGCAUGCCGCCGGGCGCCAUGCCUGCAGGUCGACUCUAGAAAACAUG
- binding signal (PUM1 PUF domain R3-PFD): 4.25 log2 enrichment (interaction score)
- binding signal (PUM1 PUF domain R3-SRK): 2.4 log2 enrichment (interaction score)
- binding signal (PUM1 PUF domain R3-IFR): 3.8 log2 enrichment (interaction score)
- binding signal (PUM1 PUF domain R3-RRP): 4.3 log2 enrichment (interaction score)

Sequence: GGCUAGAACUAGUGGAUCCCCCGGCGCCCGGCGGCUCGAGCCCGGGUAAGUGUAAAUAGUCUGCAUGCCGCCGGGCGCCAUGCCUGCAGGUCGACUCUAGAAAACAUG
- binding signal (PUM1 PUF domain R3-PFD): 5.31 log2 enrichment (interaction score)
- binding signal (PUM1 PUF domain R5-RRM): 2.27 log2 enrichment (interaction score)
- binding signal (PUM1 PUF domain R6-AWR): 5.74 log2 enrichment (interaction score)
- binding signal (PUM1 PUF domain R6-EWG): 4.03 log2 enrichment (interaction score)
- binding signal (PUM1 PUF domain R6-VWM): 4.44 log2 enrichment (interaction score)
- binding signal (PUM1 PUF domain R8-QFR): 4.27 log2 enrichment (interaction score)
- binding signal (PUM1 PUF domain R8-QYP): 2.62 log2 enrichment (interaction score)
- binding signal (PUM1 PUF domain R8-RRR): 5.23 log2 enrichment (interaction score)

Sequence: GGCUAGAACUAGUGGAUCCCCCGGCGCCCGGCGGCUCGAGCCCGGGUAAGUGUCAAUAGUCUGCAUGCCGCCGGGCGCCAUGCCUGCAGGUCGACUCUAGAAAACAUG
- binding signal (PUM1 PUF domain R5-RRM): 4.35 log2 enrichment (interaction score)
- binding signal (PUM1 PUF domain R5-KKD): 3.56 log2 enrichment (interaction score)

Sequence: GGCUAGAACUAGUGGAUCCCCCGGCGCCCGGCGGCUCGAGCCCGGGUAAGUGUUAAUAGUCUGCAUGCCGCCGGGCGCCAUGCCUGCAGGUCGACUCUAGAAAACAUG
- binding signal (PUM1 PUF domain R5-RRM): 4.73 log2 enrichment (interaction score)

Sequence: GGCUAGAACUAGUGGAUCCCCCGGCGCCCGGCGGCUCGAGCCCGGGUAAGUGAAAAUAGUCUGCAUGCCGCCGGGCGCCAUGCCUGCAGGUCGACUCUAGAAAACAUG
- binding signal (PUM1 PUF domain R6-EWG): 1.75 log2 enrichment (interaction score)
- binding signal (PUM1 PUF domain R6-VWM): 6.06 log2 enrichment (interaction score)

Sequence: GGCUAGAACUAGUGGAUCCCCCGGCGCCCGGCGGCUCGAGCCCGGGUAAGUGUGAAUAGUCUGCAUGCCGCCGGGCGCCAUGCCUGCAGGUCGACUCUAGAAAACAUG
- binding signal (PUM1 PUF domain R5-RRM): 1.28 log2 enrichment (interaction score)
- binding signal (PUM1 PUF domain R5-GSE): 3.41 log2 enrichment (interaction score)

Sequence: GGCUAGAACUAGUGGAUCCCCCGGCGCCCGGCGGCUCGAGCCCGGGUAAGUGUAUAUAGUCUGCAUGCCGCCGGGCGCCAUGCCUGCAGGUCGACUCUAGAAAACAUG
- binding signal (PUM1 PUF domain R4-ANA): 3.28 log2 enrichment (interaction score)
- binding signal (PUM1 PUF domain R4-GND): 3.04 log2 enrichment (interaction score)
- binding signal (PUM1 PUF domain R4-QPA): 3.55 log2 enrichment (interaction score)

Sequence: GGCUAGAACUAGUGGAUCCCCCGGCGCCCGGCGGCUCGAGCCCGGGUAAGUGUACAUAGUCUGCAUGCCGCCGGGCGCCAUGCCUGCAGGUCGACUCUAGAAAACAUG
- binding signal (PUM1 PUF domain R4-ANA): 2.08 log2 enrichment (interaction score)

Sequence: GGCUAGAACUAGUGGAUCCCCCGGCGCCCGGCGGCUCGAGCCCGGGUAAGCGUAAAUAGUCUGCAUGCCGCCGGGCGCCAUGCCUGCAGGUCGACUCUAGAAAACAUG
- binding signal (PUM1 PUF domain R8-QFR): 5.16 log2 enrichment (interaction score)
- binding signal (PUM1 PUF domain R8-RRR): 5.62 log2 enrichment (interaction score)
